Molecules are shown by their SMILES. Several values for one entry are separate records, joined by “and”; a condition that tells them apart may be missing. Equal values may be shown once. About 17,000 (4.4%) of roughly 390,000 compounds were called active. Where a call stands in place of a potency, no number is given. About 8% were inconclusive and are not listed. This is one part of a sample in which actives are shown more often than they occur. The call rests on the fitted dose curve; in most records, active means well fitted inhibition curve with a large enough effect; inconclusive means small, poorly fitted or top-dose-only effect; inactive means no such curve, though single readings can be large or run the other way.
Potency means the concentration at half of the fitted maximal effect.

In the assay the target is Lysine-specific demethylase 4A (Homo sapiens) (UniProt O75164). The assay is described as follows: qHTS Assay for Inhibitors of JMJD2A-Tudor Domain. Further: nearly all actives have a fitted effect of over 50% in size. As to conditions: AlphaScreen JMJD2A-Tudor / H3K4me3 peptide binding; series mostly up to 114 µM. (Quantitative high-throughput screening tests each substance at several concentrations.)
Lysine-specific demethylase 4A (Homo sapiens), sequence (O75164 whole entry, looked up, the tested form may be a part): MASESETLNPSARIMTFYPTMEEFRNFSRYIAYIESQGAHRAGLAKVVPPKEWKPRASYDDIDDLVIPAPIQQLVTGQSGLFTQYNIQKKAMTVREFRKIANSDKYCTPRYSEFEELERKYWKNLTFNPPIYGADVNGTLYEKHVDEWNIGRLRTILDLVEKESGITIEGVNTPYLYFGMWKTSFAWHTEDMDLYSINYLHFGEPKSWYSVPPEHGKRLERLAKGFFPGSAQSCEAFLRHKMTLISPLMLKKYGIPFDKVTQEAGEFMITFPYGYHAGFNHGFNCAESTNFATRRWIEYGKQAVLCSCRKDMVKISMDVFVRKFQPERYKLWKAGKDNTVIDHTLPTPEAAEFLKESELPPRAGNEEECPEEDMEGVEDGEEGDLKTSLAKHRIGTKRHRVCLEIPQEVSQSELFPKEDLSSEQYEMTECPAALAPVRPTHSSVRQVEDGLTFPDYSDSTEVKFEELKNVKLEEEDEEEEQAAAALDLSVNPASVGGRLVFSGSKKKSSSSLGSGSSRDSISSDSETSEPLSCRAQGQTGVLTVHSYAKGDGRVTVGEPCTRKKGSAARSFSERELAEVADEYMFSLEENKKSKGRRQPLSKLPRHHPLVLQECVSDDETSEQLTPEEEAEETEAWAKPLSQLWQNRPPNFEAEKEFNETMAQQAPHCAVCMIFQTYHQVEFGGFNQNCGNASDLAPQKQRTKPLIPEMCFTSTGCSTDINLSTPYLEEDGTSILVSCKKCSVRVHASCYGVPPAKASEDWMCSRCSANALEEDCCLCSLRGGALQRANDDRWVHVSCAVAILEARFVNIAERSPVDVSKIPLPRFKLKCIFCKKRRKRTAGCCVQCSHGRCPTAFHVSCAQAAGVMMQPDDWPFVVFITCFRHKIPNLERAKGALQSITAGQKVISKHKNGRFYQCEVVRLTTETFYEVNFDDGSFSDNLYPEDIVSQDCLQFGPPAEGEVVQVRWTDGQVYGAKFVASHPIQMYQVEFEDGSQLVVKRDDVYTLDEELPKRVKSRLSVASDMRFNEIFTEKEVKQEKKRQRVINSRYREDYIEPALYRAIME
With `O=C(CSc1cn(CC(=O)N2CCOCC2)c2ccccc12)Nc1ccccc1`, the Potency entry is “inactive”.

On to `COc1ccccc1NC(=O)c1cc(S(=O)(=O)NCCc2ccccc2)ccc1F`, for which the Potency result was “inactive”.

Consider `Cc1ccc(C)c(N2CCN(C(=O)Cn3ncc4c(=O)oc5ccc(C)cc5c43)CC2)c1`, for which the Potency entry is “inactive”.

With `Cc1ccccc1NC(=O)CN1C(=O)C(C)(C)c2ccccc21`, the Potency entry was “inactive”.

In the case of `CCOc1ccc(C(=O)c2cn(Cc3ccc(F)cc3)c3ccc(F)cc3c2=O)cc1`, the Potency result is “inactive”.

On to `Cc1ccc(NC(=O)c2cccnc2C(=O)Nc2ccc(C)cc2)cc1`, for which the Potency entry was “inactive”.

For `CCOc1cc(-c2nnc(SCC(=O)NC3CCCC3)nc2-c2ccc(OC)c(OCC)c2)ccc1OC`, the Potency result was “inactive”.

With `CNc1nc(Nc2ccc(C)c(Cl)c2)nc(N)c1[N+](=O)[O-]`, the Potency result is “inactive”.

Regarding `COCCCNC(=O)c1ccc2c(c1)ncn2-c1ccccc1OC`, the Potency result is “inactive”.

As to `COc1ccc(COCC(O)CN2CCC(C(N)=O)CC2)cc1` (centres undefined), the Potency entry was “inactive”.

With `CCOC(=O)C1CCCCN1Cc1ccc(OC)c(OC)c1OC` (centres undefined), the Potency was 2.24 µM (active).

With `O=C(CSc1nc(=O)[nH]c2c1CCCC2)Nc1cc(C(F)(F)F)ccc1Cl`, the Potency entry is “inactive”.

For the compound `COn1c(=O)c(=O)n(OC)c2ccccc21`, the Potency result is “inactive”.

In the case of `Cc1ccnc2nc(C(=O)Nc3nnc(-c4ccccc4)o3)nn12`, the Potency result is “inactive”.

As to `CCc1cc(-c2nnc(SCC(=O)NC3CC3)n2C)cs1`, the Potency entry is “inactive”.

Take `O=C(Nc1ccc(N2CCOCC2)cc1)c1ccc2c(c1)OCO2`: the Potency was 20 µM (active).

As for `Oc1ccccc1-c1nc2ccc(Cl)cn2c1Nc1ccc2c(c1)OCCO2`, the Potency result was “inactive”.

`CCC(=O)Nc1cccc(-c2nc3cc(C)ccc3o2)c1`: the Potency result is “inactive”.

Turning to `CSCCC(NC(=O)c1ccc(=O)n(C)n1)c1nc2ccccc2[nH]1` (centres undefined), the Potency is 89.1 µM (active).

Turning to `Cc1ccccc1Nc1c(-c2ccccc2)nc2ncccn12`, the Potency result is “inactive”.

For the compound `Cc1ccc(S(=O)(=O)N/N=C\c2cc3c(cc2[N+](=O)[O-])OCO3)cc1`, the Potency result is “inactive”.

Regarding `Cn1c(SCc2nc3ccccc3s2)nnc1-c1ccc2c(c1)OCO2`, the Potency was 31.6 µM (active).

For `Cc1ccc(NC(=O)CN2C(=O)CC(C)Sc3ccccc32)c(C)c1` (centres undefined), the Potency entry is “inactive”.

Turning to `Cc1cccc(C(=O)N2c3nc(-c4ccco4)nn3C3(CCCCC3)[C@@H]3CCCC[C@@H]32)c1`, the Potency entry is “inactive”.

Regarding `Cc1ccc(Nc2c(-c3ccc(C)s3)nc3ccccn23)cc1`, the Potency result was “inactive”.

Consider `CCOc1cc(C(=O)Nc2nnc3n2CCS3)cc(OCC)c1OCC`, for which the Potency result is “inactive”.

Take `c1ccc(-c2ccccc2OCCN2CCCCC2)cc1`: the Potency is 8.91 µM (active).

For `COc1cccc(CNC(=O)Cn2ncn3c(cc4ccccc43)c2=O)c1`, the Potency result was “inactive”.

Regarding `CCNS(=O)(=O)c1cc(-c2nnc(Nc3cccc(C(F)(F)F)c3)c3ccccc23)ccc1C`, the Potency result was “inactive”.

Turning to `CN(C)c1ccc(C(=O)NCC(=O)OC(C(=O)Nc2cc(C(F)(F)F)ccc2Cl)c2ccccc2)cc1` (centres undefined), the Potency entry was “inactive”.

With `CCCCN(CC)CCCNC(=O)c1nn(C)c2c1CSc1ccccc1-2`, the Potency result is “inactive”.

On to `O=c1cc(CO)oc(CN2CCC(Cc3ccccc3)CC2)c1O`, for which the Potency entry is “inactive”.

Take `Cc1oc2c(c1C(=O)N1CCOCC1)C(=O)c1ccccc1C2=O`: the Potency entry was “inactive”.

`Cc1ccc(N(CC(=O)NCc2ccc(Cl)cc2)S(=O)(=O)N(C)C)cc1`: the Potency entry was “inactive”.

For the compound `Cc1n[nH]c(=O)n1-c1ccc(C(C)C)cc1`, the Potency result is “inactive”.

Take `COC(=O)c1c(NC(=O)c2cc(=O)c3c(C)cc(C)cc3o2)sc2c1CCCC2`: the Potency entry is “inactive”.

Take `CCc1cccc(NC(=O)c2cc(-c3ccccc3)n[nH]2)c1`: the Potency result is “inactive”.

As to `O=C(Nc1nnc(S(=O)(=O)N2CCCc3ccccc32)s1)c1cccc(F)c1`, the Potency was 50.1 µM (active).

Take `CC1C(C)N(C(=O)CCl)c2ccccc2N1C(=O)CCl` (centres undefined): the Potency is 28.2 µM (active).

With `Cc1cc(NC(=O)COc2ccccc2C#N)no1`, the Potency result was “inactive”.

Consider `COc1ccc(-c2nnc(SCC(=O)NC3CCCCC3)o2)cc1OC`, for which the Potency result was “inactive”.

Regarding `O=[N+]([O-])c1ccc(N(CCO)Cc2ccccc2)c([N+](=O)[O-])c1`, the Potency entry is “inactive”.

Turning to `CCC1CCCCN1C(=S)Nc1ccc(C(C)=O)cc1` (centres undefined), the Potency result was “inactive”.

For `CCC(C)NCCOCCOc1ccc(Br)cc1C` (centres undefined), the Potency is 28.2 µM (active).

As for `CCc1cccc(CC)c1NC(=O)Cn1c(=O)c(-c2cc(C)ccc2NC(C)=O)nc2ccccc21`, the Potency result was “inactive”.

Consider `COc1cc(/C=N/NC(=O)c2ccoc2C)ccc1OCCN1CCCCC1`, for which the Potency result is “inactive”.

Turning to `CC(C)C(=O)Nc1nc2c(s1)CC(C(C)(C)C)CC2` (centres undefined), the Potency entry was “inactive”.

Take `CC1CC(C)CN(CCOc2cccc3ccccc23)C1` (centres undefined): the Potency entry was “inactive”.

Take `O=C(CC(NCc1cccnc1)C(=O)O)Nc1ccc(O)cc1` (centres undefined): the Potency was 25.1 µM (active).

For the compound `CC(C)c1ccc(C(=O)NCCCc2ccccc2)cc1`, the Potency result was “inactive”.

Turning to `O=C(Nc1ccc2nc(SCCOc3ccccc3Cl)sc2c1)c1ccco1`, the Potency result is “inactive”.

Regarding `O=c1[nH]n(-c2ccc([N+](=O)[O-])cc2)c(=O)c2ccccc12`, the Potency was 39.8 µM (active).

Take `Cc1ccccc1NC(=O)c1cc(S(=O)(=O)Nc2cccc(C(=O)O)c2)ccc1Cl`: the Potency entry was “inactive”.

As for `COc1ccc(S(=O)(=O)N2CCCC(C(=O)N3CCN(C)CC3)C2)cc1C` (centres undefined), the Potency result is “inactive”.

For `CCOc1cc(C2C(C(=O)OC(C)C)=C(C)NC3=C2C(=O)CCC3)cc([N+](=O)[O-])c1O` (centres undefined), the Potency result is “inactive”.

Regarding `CC1CCCCC1NC(=O)CSc1nnc(-c2ccncc2)n1CCCN(C)C` (centres undefined), the Potency is 3.55 µM (active).

Consider `C=CCOc1c(CNn2cn[nH]c2=S)cccc1OC`, for which the Potency is 3.55 µM (active).

Regarding `CCCCNC(=O)Cn1c(SCc2cccc(Cl)c2)nc2ccncc21`, the Potency entry is “inactive”.

On to `CCOC(=O)c1cccc(NC(=O)c2ccc(F)cc2F)c1`, for which the Potency entry is “inactive”.

As for `Nc1nc(SCc2ccc([N+](=O)[O-])cc2)c2ncn(C3OC(CO)C(O)C3O)c2n1` (centres undefined), the Potency result was “inactive”.

In the case of `Cc1cccc(C)c1NC(=O)CCCSc1nnc(-c2ccco2)n1-c1ccccc1`, the Potency result is “inactive”.

Regarding `O=C1CSC(=S)N1c1ccc(O)cc1`, the Potency result was “inactive”.

For `O=c1[nH]c2ccccc2n2c(-c3ccccc3)nnc12`, the Potency was 7.94 µM (active) and 5.62 µM (active).

On to `Cc1cccc(NC(=O)C2CCCN2S(=O)(=O)c2cccc3nsnc23)c1C` (centres undefined), for which the Potency entry was “inactive”.

With `Cc1ccc(-c2nc(Cn3c(=O)cc(-c4ccccc4)c4c(C)nn(C)c43)c(C)o2)cc1`, the Potency entry was “inactive”.

For the compound `CCCn1c(=N)n(CC(O)COc2ccccc2OC)c2ccccc21` (centres undefined), the Potency result was “inactive”.

Turning to `COc1cc(NS(=O)(=O)c2ccc3ccccc3c2)c2ncccc2c1`, the Potency result was “inactive”.

As to `COc1ccc2cc(C3=CC(=O)C[C@H](c4ccc5c(c4)OCO5)C3)ccc2c1`, the Potency entry was “inactive”.

In the case of `Cc1ccc(C(=O)N2CCc3cc(CNC(=O)c4ccc(Br)cc4)ccc32)cc1`, the Potency entry is “inactive”.

As for `CC(=O)NC1CCN(CC(=O)Nc2nccs2)CC1`, the Potency was 31.6 µM (active).

On to `O=C(O)C(c1ccccc1)N1C(=O)/C(=C\c2ccc(-c3cccc(Cl)c3)o2)SC1=S` (centres undefined), for which the Potency was 20 µM (active).

For the compound `COc1ccc(C)cc1Nc1nc2ccccc2c2nnc(C)n12`, the Potency result was “inactive”.

Turning to `Cc1ccc(-c2nn3c(=O)cc(CN4CCN(S(=O)(=O)c5ccc(Cl)cc5)CC4)nc3s2)cc1`, the Potency entry was “inactive”.

Consider `COc1cccc(Cn2c(CNS(=O)(=O)c3ccc(Cl)s3)nc3cccnc32)c1`, for which the Potency result is “inactive”.

`COc1ccc(CNC(=O)CS(=O)Cc2nc(-c3cccc(C)c3)oc2C)cc1` (centres undefined): the Potency entry is “inactive”.

In the case of `Cc1ccc(CNC(=O)c2c(O)nc3c(C)cccn3c2=O)cc1`, the Potency result was “inactive”.

Turning to `COc1ccc(CC(=O)Nc2ccccc2NC(=O)c2ccco2)cc1OC`, the Potency entry is “inactive”.

Take `Oc1c(CN2CCCC2)cc(COCc2ccccc2)c2cccnc12`: the Potency is 25.1 µM (active).

On to `Cc1ccccc1C(=O)NCc1nc(-c2ccc(Cl)cc2)no1`, for which the Potency entry was “inactive”.

Take `COc1ccc(NC(=O)c2ccc3nc(CCc4ccccc4)oc3c2)c(OC)c1`: the Potency result was “inactive”.

As for `Cc1ccc(CCNC(=O)C2CCN(c3nnc(-n4cccc4CNc4ccc(C)cc4)s3)CC2)cc1`, the Potency entry is “inactive”.

Turning to `CC(=O)Nc1ccccc1NC(=O)c1cc(C)cc(C)c1`, the Potency is 11.2 µM (active).

For the compound `Fc1ccc(Nc2nc(SCc3ccccc3Cl)nc3ccccc23)cc1`, the Potency entry is “inactive”.

As for `COCCCn1c(SCC(=O)NC2CCCC2)nnc1-c1ccccc1`, the Potency entry is “inactive”.

For the compound `CCn1c(=O)c2cc(C(=O)NCCc3ccc(Cl)cc3)sc2c2ccccc21`, the Potency result was “inactive”.

Regarding `CCCCn1cc(S(=O)(=O)c2ccc(OCC)cc2)c(=O)c2cc(OC)c(OC)cc21`, the Potency result was “inactive”.

Turning to `COc1cc(OC)cc(-c2nc3nc(C)c(CCC(=O)Nc4ccc(C)cc4)c(C)n3n2)c1`, the Potency entry is “inactive”.

Turning to `Cc1onc(-c2ccccc2Cl)c1C(=O)NCCn1ccc2ccccc21`, the Potency entry is “inactive”.

On to `COc1ccc(C2/C(=C(/O)c3ccccc3)C(=O)C(=O)N2C)c(OC)c1` (centres undefined), for which the Potency result is “inactive”.

For the compound `C#CCOCCOCCOCCNc1nc(N2CCN(C(=O)C(Cc3ccc(O)cc3)n3cc(C(N)CC(C)C)nn3)CC2)nc(N2CCN(C(=O)C(Cc3ccc(O)cc3)n3cc(C(N)C(C)CC)nn3)CC2)n1` (centres undefined), the Potency was 50.1 µM (active).

`COc1ccc(S(=O)(=O)/N=C2\C=C(NS(=O)(=O)c3ccccc3)C(=O)c3ccccc32)cc1`: the Potency was 39.8 µM (active).

Take `COc1cc(C2CC(=O)Oc3cc(OC)c(OC)c(OC)c32)cc(OC)c1OC` (centres undefined): the Potency entry is “inactive”.

Regarding `COc1cc(/C=C2\Oc3ccc(C#Cc4ccc(O)cc4)cc3C2=O)cc(OC)c1`, the Potency was 89.1 µM (active).

Turning to `c1ccc(Cn2nnc3c(N4CCCCC4)ncnc32)cc1`, the Potency entry is “inactive”.

Regarding `COc1ccc(C(=O)NC(=O)CSc2nnc(-c3ccco3)n2-c2ccccc2)cc1`, the Potency entry is “inactive”.

In the case of `CCOC(=O)c1ccc(NC(=O)Cn2c(=O)n(-c3ccc(C)cc3)c(=O)c3c2cnn3C)cc1`, the Potency result was “inactive”.

As to `O=S(=O)(Nc1ccc(O)c2ccccc12)c1ccc(OC(F)(F)F)cc1`, the Potency was 50.1 µM (active).

On to `Cc1c(Cl)cccc1NC(=O)CCS(=O)(=O)c1ccc2c(c1)oc(=O)n2C`, for which the Potency entry was “inactive”.

In the case of `COc1ccc(CNC(=O)c2cc3c(=O)[nH]c4ccc(C)cc4c3s2)c(OC)c1`, the Potency entry was “inactive”.

For `COc1ccc(C)cc1N(C)C(=O)c1c(C)oc2ncnc(N3CCOCC3)c12`, the Potency result is “inactive”.

For the compound `CCC(=O)N1c2ccccc2CC1C(=O)N1CCN(c2ccccc2)CC1` (centres undefined), the Potency entry was “inactive”.

As for `Cc1nc(SCC(=O)Nc2ccc(C(=O)O)cc2)n[nH]1`, the Potency result is “inactive”.

In the case of `Cc1ccccc1Nc1c([N+](=O)[O-])ccc2nonc12`, the Potency result was “inactive”.

Turning to `Cc1cccc(C(=O)Nc2ccc(S(=O)(=O)N3CCCCC3c3cccnc3)cc2)c1` (centres undefined), the Potency entry is “inactive”.

The record behind these values is PubChem BioAssay AID504339 (National Center for Advancing Translational Sciences (NCATS), 2011).
